The source of these data is PubChem BioAssay AID1511 (Johns Hopkins Ion Channel Center, 2009).

About 1,600 (0.52%) of roughly 310,000 compounds were called active. The sample holds actives, similar compounds and a random draw of the others, so the mix is not that of the screen. Unmarked numbers belong to inactive results.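 How the source made its calls: active means activation above the mean of controls blocked by dofetilide plus 5 SD; inactive means the rest.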

The target of this test is Voltage-gated inwardly rectifying potassium channel KCNH2 (Homo sapiens) (UniProt Q12809). As to the kind of experiment: compounds relieving dofetilide block of hERG – cell-based, CHO-hERG, FluxOR thallium flux, dofetilide IC70, primary screen (AID 1511).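 Further: thallium influx through hERG after potassium depolarization seen as dye fluorescence rise.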 The conditions noted are these: dofetilide IC70 present, at 10 µM, active compounds read high.
Voltage-gated inwardly rectifying potassium channel KCNH2 (Homo sapiens), sequence (Q12809 whole entry, looked up): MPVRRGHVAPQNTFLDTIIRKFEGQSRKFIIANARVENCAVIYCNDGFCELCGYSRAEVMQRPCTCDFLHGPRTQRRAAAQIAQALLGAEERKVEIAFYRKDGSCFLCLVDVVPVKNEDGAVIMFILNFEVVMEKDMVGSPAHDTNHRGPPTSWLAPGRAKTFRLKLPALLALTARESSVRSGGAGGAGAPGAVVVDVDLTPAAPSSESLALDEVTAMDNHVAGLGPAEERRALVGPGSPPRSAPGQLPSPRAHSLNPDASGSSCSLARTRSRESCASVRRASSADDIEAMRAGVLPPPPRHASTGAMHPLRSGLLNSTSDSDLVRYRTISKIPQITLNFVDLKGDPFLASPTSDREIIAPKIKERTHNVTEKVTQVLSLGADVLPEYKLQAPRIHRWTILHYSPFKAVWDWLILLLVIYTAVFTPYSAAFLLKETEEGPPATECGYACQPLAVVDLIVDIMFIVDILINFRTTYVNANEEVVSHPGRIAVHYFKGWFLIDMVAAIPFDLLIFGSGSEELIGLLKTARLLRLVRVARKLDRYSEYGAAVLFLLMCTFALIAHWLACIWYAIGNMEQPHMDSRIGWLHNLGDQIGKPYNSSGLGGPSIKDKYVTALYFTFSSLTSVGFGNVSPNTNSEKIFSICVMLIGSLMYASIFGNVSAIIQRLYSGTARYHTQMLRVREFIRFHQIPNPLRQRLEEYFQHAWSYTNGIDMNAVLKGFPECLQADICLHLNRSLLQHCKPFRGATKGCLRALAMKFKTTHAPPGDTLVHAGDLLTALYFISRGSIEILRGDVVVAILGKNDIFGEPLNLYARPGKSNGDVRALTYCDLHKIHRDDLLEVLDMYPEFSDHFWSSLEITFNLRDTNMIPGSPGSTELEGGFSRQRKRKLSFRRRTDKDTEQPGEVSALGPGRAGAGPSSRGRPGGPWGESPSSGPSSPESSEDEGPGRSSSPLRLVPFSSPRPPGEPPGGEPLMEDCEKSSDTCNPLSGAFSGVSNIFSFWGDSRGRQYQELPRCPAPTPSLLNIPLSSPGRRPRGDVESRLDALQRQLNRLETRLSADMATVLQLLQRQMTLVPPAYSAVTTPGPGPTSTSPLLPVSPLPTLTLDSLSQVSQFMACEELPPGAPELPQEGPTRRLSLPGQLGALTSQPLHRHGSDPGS
In the case of `C=CCN1C(=O)C(Cc2cccc(Cl)c2)S/C1=N/N=C/c1ccco1` (stereo not drawn), the activation (rescue from dofetilide block), less the hit threshold was -5.7%.
In the case of `O=C(CCl)Nc1cccc(CP(=O)(c2ccccc2)c2ccccc2)c1` it was -8.43%; in that of `CCOC(=O)c1c(NC(=S)Nc2ccccc2)sc2c1CCN(C)C2`, -15.5%; in that of `COC(=O)c1sc(NC(=S)NC(=O)c2ccc(C)cc2)nc1C`, 7.72% (active).
In the case of `COc1nc(NC2CCCCC2)nc(N2CCCCCC2)n1` it was -7.83%.
Turning to `Cc1cc(C)c2nc(NC(=O)C3CCCO3)sc2c1` (stereo not drawn), the activation (rescue from dofetilide block), less the hit threshold was 5.12% (active).
For `Cc1ccc(NC(=O)CSCC(=O)NC2CCCCC2)cc1`, the activation (rescue from dofetilide block), less the hit threshold is -3.26%.
In the case of `O=C1CCCc2c1nc(-c1cccc(Cl)c1)n2O` it was -10.5%; in that of `COc1ccc(/C=C2/S/C(=N/N=C3\CC4CCC3(C)C4(C)C)NC2=O)cc1` (stereo not drawn), 19.7% (active).
Then `Cc1cc([N+](=O)[O-])ccc1NC(=O)C1CCCO1` (stereo not drawn), with -1.96%; and `CSc1cccc(NC(=O)CN2C(=O)COc3ccc(S(=O)(=O)N4CCOCC4)cc32)c1`, with -8.66%.
In the case of `NC(=O)Cc1ccc2c(c1)[nH]c1ccccc12` it was -8.6%; in that of `CCN1CCN(C(=O)c2ccc(CN(c3ccc(C)c(C)c3)S(C)(=O)=O)cc2)CC1`, -6.12%.
Turning to `CC(C)C(=O)Nc1ccc(C(=O)NNC(=O)c2cccs2)cc1`, the activation (rescue from dofetilide block), less the hit threshold was -4.59%.
Then `O=C(NC1CCCC1)C(c1c(F)cccc1Cl)N(C(=O)c1csnn1)C1CC1` (stereo not drawn), with -2.39%; and `COc1ccc(Cl)cc1C(=O)NNC(=S)NC1CCCC1`, with 5.84% (active); and `Cc1ccc(CNC(=O)CCNS(=O)(=O)c2cccc3nonc23)cc1`, with -9.61%.
Take `CCOc1ccc(N=C2SC(C(=O)O)CC(=O)N2C)cc1` (stereo not drawn): the activation (rescue from dofetilide block), less the hit threshold was -10.3%.
In the case of `CC1(C)Cc2cccc(OCC(=O)NCc3ccccc3)c2O1` it was -7.06%; in that of `Cc1cc(C(=O)NCCc2ccc(Cl)cc2)c(C)o1`, -9.03%; in that of `CCOC(=O)c1ccc(Nc2cc3ccccc3c(=O)[nH]2)cc1`, -10.6%.
Then `CCCCOC(=O)c1ccc(NC(c2ccc(C)cc2)P(=O)(OC)OC)cc1` (stereo not drawn), with -14.4%; and `Cc1ccn(C(CC(=O)c2ccc(Br)cc2)C(=O)O)n1` (stereo not drawn), with 5% (active).
In the case of `Cc1n[nH]c(=O)c2c(NC(=O)COC(=O)c3ncc(Cl)c(Cl)c3Cl)oc(C)c12` it was -12.6%; in that of `O=C1c2ccccc2C(=O)N1CCCc1nc(-c2ccccc2)no1`, -6.67%; in that of `CC(C)c1ccc(S(=O)(=O)NC2CCCC2)cc1`, -6%.
In the case of `CN(CCc1cn[nH]c1)C(=O)CC1C(=O)NCCN1Cc1cccc(Oc2ccccc2)c1` (stereo not drawn), the activation (rescue from dofetilide block), less the hit threshold is -5.68%.
In the case of `CCC1(C)Cc2c(sc3nc4n(c(=O)c23)CCCS4)CO1` (stereo not drawn) it was -3.92%.
For `CN(c1ccccc1)S(=O)(=O)c1cc(C(=O)OCC(=O)N2CCN(C(=O)c3ccco3)CC2)ccc1Cl`, the activation (rescue from dofetilide block), less the hit threshold was 5.23% (active).
Then `CCOC(=O)C1=C(C)Nc2sc(C(=O)c3ccc(Br)cc3)c(N)c2C1c1ccc(C(=O)OC)cc1` (stereo not drawn), with -8.23%; and `Cc1ccc(C(C)C)cc1OCC(=O)Nc1ccccc1N1CCCC1`, with -20.3%; and `CN(C)CCCn1c(=O)n(Cc2ccccc2)c(=O)c2c3c(sc21)CCCCC3`, with -10.2%.
In the case of `O=C1CCN(CCc2ccccc2)CCN1CCOc1ccccc1` it was -5.23%; in that of `Cc1nc(N2CCOCC2)sc1C(=O)NN`, 4.6% (active); in that of `Nc1nnnn1/N=C/c1cccc(Br)c1`, -0.31%.
In the case of `CCc1ccc(CN(C)C(=O)CCc2nnc(-c3ccc(-c4ccccc4)cc3)o2)nc1` it was -22.3%; in that of `Cc1ccc(NC(=O)Nc2cccnc2)cc1`, -1.84%; in that of `CCOC(=O)C1CCN(c2c(Nc3cc(C)cc(C)c3)c(=O)c2=O)CC1`, -11.1%.
For `CSc1cccc(NC(=S)N(C(C)C)C(C)c2ccccn2)c1` (stereo not drawn), the activation (rescue from dofetilide block), less the hit threshold was -10.5%.
Then `Cc1cc(O)c(C2(O)C(=O)Nc3ccccc32)cc1C` (stereo not drawn), with -4.06%; and `COc1ccc(CC(=O)N2N=C(C)CC2(O)C(F)(F)F)cc1` (stereo not drawn), with -4.8%; and `Cc1cccc(NC(=S)NC(=O)c2ccc(Br)o2)c1`, with 17.4% (active).
In the case of `O=c1oc2ccccc2cc1-c1cn(-c2ccccc2)c(=S)[nH]1` it was -6.67%; in that of `OC(c1nnc(-c2ccccc2)o1)c1cccs1` (stereo not drawn), -10.2%; in that of `COC(=O)c1sc(NC(=O)c2csc3c2CCCC3)nc1C`, -6.43%.
In the case of `CCCc1nc2sc3c(c2c(=O)n1NC(=O)CCCl)CCCC3`, the activation (rescue from dofetilide block), less the hit threshold was -1.21%.
In the case of `CCc1cc2c(=O)c(-c3ccon3)c(N)oc2cc1OC` it was 5.25% (active).
Consider `Cn1c(SCC(=O)N2CCOCC2)nnc1-c1ccc2ncccc2c1`, for which the activation (rescue from dofetilide block), less the hit threshold was -4.81%.
With `CCCCCN1CC(O)=C(c2ccccc2)C1=N`, the activation (rescue from dofetilide block), less the hit threshold was 5.35% (active).
As for `NC(=O)COc1ccc(C23CC4CC(CC(C4)C2)C3)cc1`, the activation (rescue from dofetilide block), less the hit threshold was -4.82%.
Then `O=[N+]([O-])c1ccc(N2CCN(c3ccc(F)cc3)CC2)cn1`, with -4.38%; and `CCC(C(=O)N1CCOCC1)n1c(C(=O)OC)cc2occc21` (stereo not drawn), with -6.73%; and `Cc1ccc(S(=O)(=O)N(C)CC(=O)OCC(=O)N2CC(=O)Nc3ccccc32)cc1`, with -8.2%.
Then `Cc1c(CN2CCC(CO)(CCOc3ccccc3)CC2)[nH]c2ccc(Cl)cc12`, with -21.9%; and `CS(=O)(=O)c1sc(C(=O)NC(=S)Nc2ccc(OC(F)(F)F)cc2)c2c1C=CCC2`, with 6.46% (active); and `CCC1(C)Cc2c(sc3[nH]c(=S)n(Cc4ccccc4)c(=O)c23)CO1` (stereo not drawn), with 32.2% (active).
Then `O=C(CCc1ccccc1)NCCc1cccs1`, with -5.64%; and `O=C(CN(CC1CCCO1)C(=O)CNS(=O)(=O)c1ccccc1)NCc1ccccc1` (stereo not drawn), with -7.03%.
On to `COc1cc(OC)c(NC(=O)C2CCCN2C(=O)OCc2ccccc2)cc1Cl` (stereo not drawn), for which the activation (rescue from dofetilide block), less the hit threshold was -14.7%.
Then `Cc1cccc(-c2nc3ccccc3c(=O)n2NC(=O)Cc2ccc(Cl)cc2)c1`, with -2.81%; and `Cc1ccc2c(c1)nnc1nnc(SCC(=O)O)n12`, with 1.69%; and `Cc1nc2ccc(C(=O)O)cc2[nH]1`, with 6.97% (active).
`O=c1c2cc(Br)ccc2nc(-c2cccc(Cl)c2)n1O`: the activation (rescue from dofetilide block), less the hit threshold is 59% (active).
